The record followed here is PubChem BioAssay (NCATS).

Test [1] can be described thus: qHTS for Inhibitors of Plasmodium falciparum (DD2) proliferation (AID 504314).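 Also: parasite DNA measured by SYBR Green fluorescence after red cell lysis; plate controls were DMSO vehicle for no effect and artemisinin wells for full effect.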 Put shortly:
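SYBR Green DNA-fluorescence growth assay: infected RBCs at 0.3% parasitemia, 2.5% hematocrit, 72 h compound exposure, 37C, 5% CO2; overnight lysis with dye at RT; normalized to 0.29 uM artemisinin and vehicle.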

Test [2] is described as follows: qHTS for Inhibitors of Plasmodium falciparum (HB3) proliferation (AID 504318).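 Also: 0% = DMSO vehicle and -100% = artemisinin control; nearly all actives have a fitted effect of over 60% in size.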 The procedure, abridged:
(§1)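 Parasite growth measured as SYBR Green DNA fluorescence (ex 485, em 535 nm) after overnight lysis following 72 h culture at 37 °C, 0.3% parasitemia, 2.5% hematocrit. Values normalized against DMSO and 0.29 uM artemisinin controls, with plate-stack correction.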
Background: qHTS replaces the single test concentration by a dilution series.

Test [3] can be described thus: qHTS for Inhibitors of Plasmodium falciparum (CP250) proliferation (AID 504320). Also: potency is read from the fitted curve at half-maximal effect.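 As to activity change, negative = inhibition: plate controls were DMSO vehicle for no effect and 0.29 µM artemisinin control for full effect.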 The procedure, abridged: as §1
Test [4] has as its target Atrial natriuretic peptide receptor 1 (Homo sapiens) (UniProt P16066). The experiment in a line: Natriuretic polypeptide receptor (hNpr1) antagonism - Pilot CMLD screen (AID 1347052; calls by dose curve;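 also: cGMP level read as GloSensor luciferase luminescence after agonist stimulation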; also: potency is read from the fitted curve at half-maximal effect;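 as to activity change, negative = inhibition: HEK293 cells with hNpr1 stimulated by hNppA peptide at 0.1 nM; series mostly up to about 9.2 µM; % is scaled to controls: 0 for no effect and ±100 for the full control effect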).
A short description of test [5]: qHTS for Inhibitors of Plasmodium falciparum (7G8) proliferation (AID 504316). Also: nearly all actives have a fitted effect of over 65% in size. Also: potency is read from the fitted curve at half-maximal effect.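 As to activity change, negative = inhibition: series mostly up to about 6.7 µM; 0% = DMSO vehicle and -100% = 0.29 µM artemisinin full kill.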 The procedure, abridged: as §1
Test [6] has as its target Cytochrome P450 2C9 (Homo sapiens) (UniProt P11712). As to the kind of experiment: qHTS Assay for Inhibitors and Substrates of Cytochrome P450 2C9 (AID 883). Also: % is scaled to controls: 0 for no effect and ±100 for the full control effect; nearly all actives have a fitted effect of over 60% in size. Put shortly:
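Inhibition of CYP2C9 is scored as loss of luminescence, with 57uM sulphaphenazole defining 100% inhibition. Substrate Luciferin-H is used at 100uM, equal to its KM; enzyme at 10nM in 25mM KPO4, 60 min at 37C with NADPH regeneration.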

Test [7] has as its target Cytochrome P450 3A4 (Homo sapiens) (UniProt P08684). As to the kind of experiment: qHTS Assay for Inhibitors and Substrates of Cytochrome P450 3A4 (AID 884). Also: series mostly up to about 57 µM; % is scaled to controls: 0 for no effect and ±100 for the full control effect; nearly all actives have a fitted effect of over 50% in size. The procedure, abridged: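 Luminescent readout of luciferin produced by CYP3A4 (20 nM) dealkylation of Luciferin-PPXE, 25 uM (its KM). NADPH-driven reaction ran 60 min at RT after 10 min compound preincubation; data scaled to 57 uM ketoconazole as 100% inhibition.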

Test [8] concerns the target Cytochrome P450 2D6 (Homo sapiens) (UniProt P10635). As to the kind of experiment: qHTS Assay for Inhibitors and Substrates of Cytochrome P450 2D6 (AID 891).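 Also: luciferin methyl ether substrate demethylated by CYP2D6 with NADPH regeneration; % is scaled to controls: 0 for no effect and ±100 for the full control effect; nearly all actives have a fitted effect of over 60% in size.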 Put shortly: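 Luminescent read-out of luciferin formed by 5 nM human CYP2D6 demethylating 30 uM Luciferin-ME EGE (Km level) over 60 min at room temperature after NADPH regeneration addition. Data normalized to full inhibition by 1.43 uM quinidine.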

The target of test [9] is Cytochrome P450 2C19 (Homo sapiens) (UniProt P33261). As to the kind of experiment: qHTS Assay for Inhibitors and Substrates of Cytochrome P450 2C19 (AID 899). Also: % is scaled to controls: 0 for no effect and ±100 for the full control effect; nearly all actives have a fitted effect of over 60% in size. The procedure, abridged: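 5nM enzyme + 10uM Luciferin-H EGE (=KM), 50mM KPO4; cpd pin-transferred, 10 min 37C; NADPH regen, 60 min 37C; stopped w/ luciferin detection reagent, 20 min; luminescence. Normalized to 57uM ketoconazole (AC100).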

Test [10] in a line: qHTS for Inhibitors of Plasmodium falciparum (GB4) proliferation (AID 504315). Also: potency is read from the fitted curve at half-maximal effect; nearly all actives have a fitted effect of over 50% in size. The procedure, abridged:
as §1

Results filed as inconclusive are left out. Values without a mark were called inactive. Activity calls are given as the source filed them. Unless noted, calls follow the shape of the dose curve; as a rule, active = well fitted curve in the direction sought with a large enough effect; inconclusive = small, poorly fitted or top-dose-only effect, or another doubt; inactive = no such curve, though single readings can be large; an effect the other way counts as inactive or inconclusive.

Atrial natriuretic peptide receptor 1 (Homo sapiens), sequence (P16066 whole entry, looked up): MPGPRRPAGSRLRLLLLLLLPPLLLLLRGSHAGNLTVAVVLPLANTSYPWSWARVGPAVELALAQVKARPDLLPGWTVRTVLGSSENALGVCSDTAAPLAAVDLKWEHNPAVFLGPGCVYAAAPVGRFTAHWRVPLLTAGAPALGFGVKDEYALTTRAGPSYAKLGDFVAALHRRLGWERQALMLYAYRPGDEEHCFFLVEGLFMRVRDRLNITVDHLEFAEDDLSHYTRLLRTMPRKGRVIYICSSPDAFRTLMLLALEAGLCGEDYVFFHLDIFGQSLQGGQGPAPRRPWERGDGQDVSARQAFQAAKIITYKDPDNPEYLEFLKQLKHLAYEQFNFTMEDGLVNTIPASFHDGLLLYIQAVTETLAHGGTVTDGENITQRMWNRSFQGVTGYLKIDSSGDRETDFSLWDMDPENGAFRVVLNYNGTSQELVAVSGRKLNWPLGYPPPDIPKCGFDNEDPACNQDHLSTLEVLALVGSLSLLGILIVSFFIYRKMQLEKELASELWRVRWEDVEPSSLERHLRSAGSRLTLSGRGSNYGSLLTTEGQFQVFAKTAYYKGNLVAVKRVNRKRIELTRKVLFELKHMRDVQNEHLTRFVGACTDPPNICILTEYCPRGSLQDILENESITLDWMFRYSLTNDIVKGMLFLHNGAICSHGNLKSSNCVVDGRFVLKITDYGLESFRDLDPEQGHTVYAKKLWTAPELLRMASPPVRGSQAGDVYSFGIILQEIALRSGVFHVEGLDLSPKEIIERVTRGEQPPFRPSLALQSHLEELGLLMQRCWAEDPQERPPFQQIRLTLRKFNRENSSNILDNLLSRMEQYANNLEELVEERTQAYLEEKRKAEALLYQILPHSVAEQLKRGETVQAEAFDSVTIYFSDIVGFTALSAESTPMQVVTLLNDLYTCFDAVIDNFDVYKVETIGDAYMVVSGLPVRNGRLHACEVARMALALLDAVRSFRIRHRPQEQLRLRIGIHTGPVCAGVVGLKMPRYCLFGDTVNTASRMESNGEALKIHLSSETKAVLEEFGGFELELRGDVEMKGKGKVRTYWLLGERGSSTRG
Cytochrome P450 2C9 (Homo sapiens), sequence (P11712 whole entry, looked up): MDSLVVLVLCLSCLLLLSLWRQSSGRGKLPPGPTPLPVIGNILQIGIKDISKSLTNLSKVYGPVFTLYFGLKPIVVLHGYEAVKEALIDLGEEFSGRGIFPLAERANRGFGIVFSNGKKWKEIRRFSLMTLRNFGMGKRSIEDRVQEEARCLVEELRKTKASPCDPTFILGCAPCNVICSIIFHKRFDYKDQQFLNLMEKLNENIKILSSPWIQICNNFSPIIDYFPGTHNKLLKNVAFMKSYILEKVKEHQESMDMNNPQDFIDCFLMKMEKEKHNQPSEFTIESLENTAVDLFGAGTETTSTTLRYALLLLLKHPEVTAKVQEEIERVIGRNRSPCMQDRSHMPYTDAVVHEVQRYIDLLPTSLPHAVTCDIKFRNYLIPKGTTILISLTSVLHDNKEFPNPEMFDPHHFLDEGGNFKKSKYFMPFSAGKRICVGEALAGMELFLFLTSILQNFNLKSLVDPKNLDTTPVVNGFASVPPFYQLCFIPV
Cytochrome P450 3A4 (Homo sapiens), sequence (P08684 whole entry, looked up): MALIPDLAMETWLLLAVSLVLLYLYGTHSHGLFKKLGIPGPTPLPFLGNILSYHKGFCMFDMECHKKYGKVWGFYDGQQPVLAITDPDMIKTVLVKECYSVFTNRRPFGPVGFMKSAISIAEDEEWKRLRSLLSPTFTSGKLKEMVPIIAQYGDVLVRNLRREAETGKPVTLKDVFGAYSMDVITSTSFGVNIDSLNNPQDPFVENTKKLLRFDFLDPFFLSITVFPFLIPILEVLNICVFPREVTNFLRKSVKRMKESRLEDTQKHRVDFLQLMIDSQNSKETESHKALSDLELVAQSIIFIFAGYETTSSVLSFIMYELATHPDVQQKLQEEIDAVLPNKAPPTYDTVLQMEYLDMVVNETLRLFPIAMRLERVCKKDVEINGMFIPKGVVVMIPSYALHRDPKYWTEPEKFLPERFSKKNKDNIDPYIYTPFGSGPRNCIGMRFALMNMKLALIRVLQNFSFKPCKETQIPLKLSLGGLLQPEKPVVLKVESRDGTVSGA
Cytochrome P450 2D6 (Homo sapiens), sequence (P10635 whole entry, looked up): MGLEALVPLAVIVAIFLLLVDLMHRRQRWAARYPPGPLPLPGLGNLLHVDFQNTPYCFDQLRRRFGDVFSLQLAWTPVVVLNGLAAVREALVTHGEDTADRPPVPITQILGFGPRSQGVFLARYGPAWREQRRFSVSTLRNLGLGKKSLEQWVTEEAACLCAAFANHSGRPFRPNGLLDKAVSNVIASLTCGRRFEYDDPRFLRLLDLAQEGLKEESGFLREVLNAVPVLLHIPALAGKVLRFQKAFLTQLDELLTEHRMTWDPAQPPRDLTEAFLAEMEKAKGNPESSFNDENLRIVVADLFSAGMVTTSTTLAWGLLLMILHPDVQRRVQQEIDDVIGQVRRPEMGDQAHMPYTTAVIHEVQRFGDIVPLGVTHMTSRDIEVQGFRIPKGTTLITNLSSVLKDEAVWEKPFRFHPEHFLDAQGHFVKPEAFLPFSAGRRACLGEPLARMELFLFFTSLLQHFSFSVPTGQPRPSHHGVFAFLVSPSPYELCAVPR
Cytochrome P450 2C19 (Homo sapiens), sequence (P33261 whole entry, looked up): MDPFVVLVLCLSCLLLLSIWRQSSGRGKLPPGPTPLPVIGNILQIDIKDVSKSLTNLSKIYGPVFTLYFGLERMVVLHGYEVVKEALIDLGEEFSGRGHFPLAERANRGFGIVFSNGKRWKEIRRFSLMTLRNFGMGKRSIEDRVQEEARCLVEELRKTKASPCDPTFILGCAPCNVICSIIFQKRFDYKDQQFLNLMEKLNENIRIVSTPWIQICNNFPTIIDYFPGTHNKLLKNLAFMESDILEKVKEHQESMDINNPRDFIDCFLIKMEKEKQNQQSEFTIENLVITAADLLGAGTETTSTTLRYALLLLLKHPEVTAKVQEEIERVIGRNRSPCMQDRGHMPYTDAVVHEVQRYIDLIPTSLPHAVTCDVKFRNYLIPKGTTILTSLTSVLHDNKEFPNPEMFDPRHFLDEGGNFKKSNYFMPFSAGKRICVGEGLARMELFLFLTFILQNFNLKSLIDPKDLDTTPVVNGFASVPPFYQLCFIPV

With `CC=COC(=O)N[C@@H](c1ccccc1)[C@]1(C(=O)OC)CCCC1=O`, the Potency result in test [1], in [2], in test [3] and in test [4] was “inactive” throughout.

`COC(=O)[C@@]1(C=C2c3ccc(F)cc3[C@@H](OC)[C@@H]2C)[C@@H]2C=CC[C@@H]21`: the Potency entry in test [1], in test [5], in test [3] and in test [4] was “inactive” throughout.

For `O=C(C=Cc1ccccc1)N1CCC[C@H]1CO`, the Potency entry in test [1], in test [2], in test [3] and in [4] was “inactive” in each case.

Consider `CC(=O)OC[C@H]1O[C@@H](ON=CC[C@@H]2C=C[C@@H](OC(C)=O)[C@@H](COC(C)=O)O2)[C@@H](OC(C)=O)[C@@H](OC(C)=O)[C@@H]1OC(C)=O`, for which the Potency entry in test [1], in test [2], in [3] and in test [4] was “inactive” each time.

On to `CC(CCN1CCc2nc(-c3ccccc3)c(-c3ccccc3)cc2C1)=NOC[C@@H](O)[C@H]1O[C@@H]2OC(C)(C)O[C@H]2[C@@H]1O`, for which the Potency result in test [1], in [3] and in test [4] was “inactive” in each case. Further, the Potency in test [5] was 1900 nM (active).

In the case of `C[C@@H]1CC2=CCCC2[C@]2(O1)C(=O)N(Cc1ccc(Br)cc1)c1cccc(Br)c12` (stereo partly specified), the Potency entry in test [1], in test [5], in test [3] and in test [4] was “inactive” each time.

As to `COC(=O)C1=C(C)N(Cc2ccccc2)C(=NCc2ccccc2)NC1c1ccccc1` (stereo unspecified), the Potency result in [1], in test [2], in [3] and in [4] was “inactive” each time.

With `CCN1C(=O)[C@@H]2[C@H]3[C@H](O)[C@H](O)CC(=NNC(=O)OCc4ccccc4)[C@@H]3CC[C@H]2C1=O`, the Potency result in test [1], in test [2], in test [3] and in [4] was “inactive” in each case.

`COC(=O)C1=C[C@@]2(c3ccc(OC)cc3[C@@H](OC)[C@@H]2C)[C@@H]2C=C[C@@H]1C2`: the Potency result in test [1], in [5], in test [3] and in [4] was “inactive” in each case.

As for `CC#CCC1(C(=O)OC)C(=O)NC[C@H]1c1ccccc1` (stereo partly specified), the Potency entry in [1], in test [2], in test [3] and in [4] was “inactive” in each case.

On to `C=CC1=C2C=C(C3CC3)N(CC(C)C)C=C2C(=O)C(C)(OC(=O)c2ccco2)C1=O` (stereo unspecified), for which the activity, negative = inhibition in test [1] is -0.305% [at 1.12 µM]. The Potency entry in [2], in test [3] and in test [4] was “inactive” each time.

In the case of `COc1cc(CCN2C(=O)NC(c3ccccc3)C(C(C)=O)=C2C)cc(OC)c1OC` (stereo unspecified), the Potency entry in test [1], in test [3] and in [4] was “inactive” throughout.

With `C=CCN1C(=O)CC[C@@]23C1=NC(C(=O)OC)=C(C(=O)OC)[C@@H]2N(CC=C)c1ccccc13`, the Potency entry in [1] and in test [3] was “inactive” in each case. For the same molecule, the Potency in test [4] was 2370 nM (active).

As to `CC1(O)C(=O)C=C2C=C(CCCCOCc3ccccc3)OC=C2C1=O` (stereo unspecified), the values for the activity change, negative = inhibition in [6], in test [7] and in [8] were -27.6% [at 11.4 µM], -25.3% [at 11.4 µM] and -3.73% [at 11.4 µM], respectively. Also, the activity, negative = inhibition in [9] is -23.3% [at 11.4 µM]. Moreover, the Potency entry in test [1], in test [5], in [3] and in test [4] was “inactive” throughout.

As for `CCCCCCCc1cc2ccccc2c2c(C(=O)OC)c(C)c(C(=O)OC)n12`, the Potency result in [1], in test [2] and in test [3] was “inactive” throughout. For the same molecule, the Potency in [4] is 944 nM (active).

On to `C=CC[C@@H]1C=C[C@H](ON=C2c3cc(OC)ccc3O[C@H](c3cccc(OC)c3)[C@@H]2O)[C@H](CO)O1`, for which the Potency result in test [1], in test [2] and in test [4] was “inactive” each time.

As to `COc1cccc(C(CC2=CCCCC2)NC(=O)C(F)(F)F)c1` (stereo unspecified), the Potency result in [1], in test [2], in [3] and in test [4] was “inactive” each time.

`C[C@@H]1C=CCC(=O)N[C@@H](c2ccccc2)[C@H](C)C=CCC(=O)N[C@@H]1c1ccccc1`: the Potency entry in test [1], in test [2], in test [3] and in test [4] was “inactive” throughout.

In the case of `C=C(C)C(O)C=Cc1ccccc1OC` (stereo unspecified), the Potency entry in test [1], in test [2], in test [3] and in test [4] was “inactive” in each case.

Take `CCOC(=O)CN1C(=O)NC(c2ccc(Br)cc2)C(C(C)=O)=C1C` (stereo unspecified): the Potency entry in [1], in [2], in [3] and in test [4] was “inactive” each time.

In the case of `COC(=O)[C@H]1[C@@H](c2ccccc2)NC(=O)O[C@@H]1C`, the Potency result in test [1], in test [2], in [3] and in test [4] was “inactive” in each case.

In the case of `COC1(C#C[C@@H]2C=C[C@H](OC(C)=O)[C@@H](COC(C)=O)O2)CCCCC1`, the Potency result in test [1], in test [5], in test [3] and in [4] was “inactive” each time.

For `C[C@@H]1C[C@H]2[C@@H](C)C(=O)N3[C@@H](C[C@@H](C)[C@@H]3c3ccccc3)[C@@H](C)C(=O)N2[C@H]1c1ccccc1`, the Potency result in test [1], in test [2], in [3] and in test [4] was “inactive” throughout.

For `C=C(C)CCCN1C=C(C(=O)OCC)C(c2ccccc2)NC1=O` (stereo unspecified), the Potency entry in test [1], in [2], in test [3] and in test [4] was “inactive” in each case.

For `COC(=O)c1c(C(=O)OC)c2c3cc(OC)c(OC)cc3ccn2c1C(=O)OC`, the Potency result in test [1], in test [3] and in [4] was “inactive” each time.

With `C=C(CO[C@@H]1C=C[C@@H](c2ccccc2)O[C@@H]1COC)c1ccccc1`, the Potency in [10] was 1510 nM (active). Also, in test [4], the Potency entry was “inactive”.

As to `C=CC[C@@H]1C=C[C@@H](Oc2ccc(OC)cc2)[C@H](CO)O1`, in [10], the Potency was 1510 nM (active). Besides, the Potency entry in test [4] is “inactive”.

As to `CC(C)=CCCC(C)=CCN1C(=O)[C@]2(O[C@H](C)CC3=CCCC32)c2c(Br)cccc21` (stereo partly specified), the Potency entry in test [1], in [3] and in test [4] was “inactive” throughout.

For `C=C(C)C(=O)OC[C@H]1CN2[C@H](c3ccc(Br)cc3)[C@H](C)CC[C@H]2C(=O)O1`, the Potency result in test [1] and in test [4] was “inactive” each time. For the same molecule, the Potency in [3] is 1510 nM (active).

For `COC(=O)C1=C(C(=O)OC)[C@@H]2N(C)c3ccc(OC)cc3[C@@]23C[C@@H](C(=O)OC)N(C(=O)NC(C)(C)C)C3=N1`, the Potency in [10] is 1900 nM (active). Also, the Potency result in test [4] is “inactive”.

Regarding `COc1ccc(C=CN(CCc2ccc(OC)c(OC)c2)C(=O)c2ccccn2)cc1`, the Potency entry in test [1], in [3] and in [4] was “inactive” in each case.

Regarding `COC(=O)C1=C(C(=O)OC)[C@@H]2N(C)c3ccccc3[C@@]23CCC(=O)N(Cc2cc(OC)c(OC)c(OC)c2)C3=N1`, the Potency entry in test [1], in test [3] and in test [4] was “inactive” in each case.

In the case of `COc1ccc([C@]23Cc4ccccc4[C@H](O2)c2c(cc(C)n(Cc4ccccc4)c2=O)O3)cc1`, the Potency in [10] is 2130 nM (active). For the same molecule, in test [4], the Potency result was “inactive”.

Consider `COc1cccc([C@@H]2Oc3ccc(OC)cc3C(=O)[C@@H]2OC(=O)N[C@H]2CCCc3ccccc32)c1`, for which the Potency result in test [1], in test [3] and in test [4] was “inactive” throughout.

Turning to `C=C(C(C)=O)C(O)c1ccco1` (stereo unspecified), the Potency result in test [1], in test [3] and in test [4] was “inactive” throughout.
